The record followed here is PubChem BioAssay (NCI).

Test systems include EKVX NSCLC; SN12C renal; UO-31 renal; TK-10 renal; ACHN renal; CAKI-1 renal; A498 renal; MOLT-4 leukemia; CCRF-CEM leukemia.
What all share (test): NCI-60 one-dose screen, 48 h (100 = growth as untreated, 0 = no growth, -100 = all killed)
What all share (conditions): 10 µM unless noted

Each structure is given as a SMILES string. About 83,000 compounds went through this panel and 20% of them were active in at least one assay; those are over-represented in the sample as a whole.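 The endpoint reported here, percent growth, reads 100 for growth as untreated, 0 for no net growth and -100 for all cells dead.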 Unmarked numbers belong to inactive results. Activity calls are given as the source filed them. The calls were made as follows: active = growth percent below 10; inactive = the rest.

Turning to `COc1cc(/C(C#N)=C/c2ccc3c(c2OC)OCO3)cc2c1OCO2`, the growth in the assay on EKVX NSCLC is 45.9%; in the assay on SN12C renal, 36.6%; in the assay on UO-31 renal, 41.7%; with TK-10 renal, 54.3%; in the assay with ACHN renal it was 51.6%; in the assay on CAKI-1 renal it was 42.9%. The growth was 8.92% (active) in the assay with A498 renal and 50.6% in the assay on MOLT-4 leukemia.

Take `O=C(Nc1ccncc1)C(=O)c1cn(S(=O)(=O)c2ccc(Br)cc2)c2ccccc12`: the growth was 44.5% in the assay with EKVX NSCLC; 46.3% in the assay on SN12C renal; 52.7% with UO-31 renal; 98.2% in the assay with TK-10 renal; 58% with ACHN renal; 40.6% in the assay on CAKI-1 renal. Besides, the figures for the growth with A498 renal and in the assay on MOLT-4 leukemia were 47.3% and 44.3%, respectively.

In the case of `Cc1ccc(-c2cc3nc(C(Cl)Cl)nc(-c4cccnc4)n3n2)cc1`, the growth is -2.59% (active) with EKVX NSCLC; 55.1% with SN12C renal; 35.9% with UO-31 renal; 6.78% (active) with TK-10 renal; 1.65% (active) in the assay with ACHN renal; 2.71% (active) with CAKI-1 renal. For the same compound, the values for the growth in the assay with A498 renal and in the assay with MOLT-4 leukemia were 37.3% and 27.8%, respectively.

`ClC(Cl)c1nc(-c2ccccc2)nc2cc(-c3ccccc3)nn12`: the growth is 58.6% in the assay with EKVX NSCLC; 72.1% in the assay on SN12C renal; 58.7% with UO-31 renal; 21.6% in the assay with TK-10 renal; 46.2% in the assay on ACHN renal; 50.6% in the assay on CAKI-1 renal. Besides, the values for the growth in the assay on A498 renal and in the assay on MOLT-4 leukemia were 80.7% and 101%, respectively.

For the compound `CCCOC(=O)n1cccc1`, the growth in the assay with EKVX NSCLC was 99.7%; in the assay on SN12C renal it was 94.2%; with TK-10 renal, 110%; in the assay with CAKI-1 renal, 108%; in the assay on A498 renal, 106%; with CCRF-CEM leukemia it was 99.2%. The growth in the assay on MOLT-4 leukemia was 117%.

As for `O=[N+]([O-])c1ccc(OCCCOc2ccccc2)cc1`, the growth in the assay on EKVX NSCLC is 96.8%; in the assay with SN12C renal, 104%; with TK-10 renal, 97.5%; in the assay on ACHN renal it was 106%; with CAKI-1 renal, 93.9%; with CCRF-CEM leukemia it was 105%. Besides, the growth in the assay on MOLT-4 leukemia was 94.6%.

In the case of `COc1ccc(-c2nc3sccn3c2/C=C/C(=O)c2cc(F)cc(F)c2)cc1`, the growth in the assay with EKVX NSCLC is 88%; with SN12C renal, 92.1%; with TK-10 renal, 164%; with ACHN renal it was 65.4%; in the assay on A498 renal it was 57.6%; in the assay on CCRF-CEM leukemia, 19.4%. Moreover, the growth in the assay on MOLT-4 leukemia is 5.45% (active).

Consider `COc1ccc(-c2ccc(C)n2-c2ccc(-c3nc4ccccc4s3)cc2)cc1`, for which the growth in the assay on EKVX NSCLC was 78%; with SN12C renal, 86.6%; with UO-31 renal, 86.6%; in the assay with TK-10 renal it was 119%; in the assay on ACHN renal it was 90.9%; in the assay with A498 renal, 65.7%. For the same compound, the growth with MOLT-4 leukemia was 81.8%.

For `COc1ccc(-c2cc3c(OC)c(OC)c(OC)cc3oc2=O)cc1`, the growth was 64.3% in the assay on EKVX NSCLC; 56.4% with SN12C renal; 77.9% in the assay on UO-31 renal; 85% with TK-10 renal; 66.8% with ACHN renal; 57.1% in the assay with CAKI-1 renal. Also, in the assay on MOLT-4 leukemia, the growth was 64.7%.

For `O=S(=O)(NCCNc1nccc(-c2c(-c3cccc(O)c3)nc3sccn23)n1)c1ccc(F)cc1`, the growth in the assay on SN12C renal was 63.9%; with UO-31 renal, 83.4%; in the assay on TK-10 renal, 108%; with ACHN renal it was 60.2%; with CAKI-1 renal, 82.7%; in the assay with A498 renal it was 76.4%. Further, the growth is 41.7% in the assay on CCRF-CEM leukemia and 44.5% in the assay on MOLT-4 leukemia.

For the compound `COc1cc(-c2nn(-c3cccc(NC(=O)Nc4cc(C(F)(F)F)cc(C(F)(F)F)c4)c3)cc2-c2ccncc2)ccc1Cl`, the growth in the assay with SN12C renal was -8.08% (active); in the assay with UO-31 renal it was -29.2% (active); with TK-10 renal it was -26.7% (active); in the assay with ACHN renal, 10.5%; in the assay with CAKI-1 renal it was 18.5%; in the assay on A498 renal, -14.6% (active). Besides, the growth with CCRF-CEM leukemia is -27.3% (active); with MOLT-4 leukemia, -24.5% (active).

Turning to `N/C(=N\C(N)=N\c1nc2ccccc2s1)c1ccncc1`, the growth with EKVX NSCLC was 78.9%; in the assay with SN12C renal, 72.6%; with UO-31 renal, 64.2%; with TK-10 renal, 109%; in the assay on ACHN renal, 75.8%; in the assay on CAKI-1 renal it was 44.9%. The growth was 63% in the assay with CCRF-CEM leukemia and 45.2% with MOLT-4 leukemia.

Regarding `CC(C)C(C(=O)NCCN1CCOCC1)N1C(=O)/C(=C/c2ccc(Br)cc2)SC1=S` (centres undefined), the growth with EKVX NSCLC was 104%; with SN12C renal it was 93.8%; with UO-31 renal, 84.9%; with TK-10 renal, 121%; with ACHN renal it was 101%; in the assay with A498 renal, 96.8%. Also, the growth in the assay on CCRF-CEM leukemia is 97.8%; with MOLT-4 leukemia, 102%.

For `NC1=NN(O)C2=CC([N+](=O)[O-])C=CC2=N1` (centres undefined), the growth in the assay with EKVX NSCLC was 99.5%; in the assay on SN12C renal, 112%; in the assay on UO-31 renal, 93.3%; with TK-10 renal, 121%; in the assay with ACHN renal it was 105%; in the assay on A498 renal, 109%. Besides, the growth was 104% in the assay on CCRF-CEM leukemia and 111% in the assay with MOLT-4 leukemia.

As for `COc1ccc(-c2cnoc2-c2ccc(OC)cc2O)cc1`, the growth with EKVX NSCLC is 82.9%; with SN12C renal, 37.2%; in the assay with UO-31 renal, 74.5%; with TK-10 renal, 86.9%; with ACHN renal it was 57.4%; with CAKI-1 renal, 45.2%. In addition, the growth in the assay on MOLT-4 leukemia is 44.2%.

For the compound `O=C(Nc1ccncc1)C(=O)c1cn(S(=O)(=O)c2ccc(Cl)cc2)c2ccccc12`, the growth with EKVX NSCLC was 53.5%; with SN12C renal, 34%; with TK-10 renal, 81.9%; in the assay with ACHN renal, 52.8%; with CAKI-1 renal, 44.9%; with A498 renal it was 53.6%. In addition, the growth with MOLT-4 leukemia is 48%.

For the compound `CC(C)c1ccc2occ(C=C3C(=O)NC(=O)NC3=O)c(=O)c2c1`, the growth with EKVX NSCLC is 117%; in the assay with SN12C renal, 91.5%; in the assay on UO-31 renal, 86.6%; with TK-10 renal it was 84.6%; in the assay on ACHN renal it was 104%; in the assay on CAKI-1 renal, 103%. Besides, the growth in the assay with CCRF-CEM leukemia was 77.8%; in the assay on MOLT-4 leukemia it was 66.8%.
